Reference: PubChem BioAssay (NCI)
This is part of a sample that, as a whole, favours compounds with a hit. Of some 79,000 tested, about 15% had one in any assay. Values without a mark were called inactive. Calls of active or inactive are those of the source. Rule as the data show it: active = growth inhibition above about 70%; inactive = the rest.

Tests used:
[1] = NCI Yeast Anticancer Drug Screen. Data for the rad50 strain (AID 155);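 also: 0% = growth of vehicle-only cultures of the same strain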; settings: S. cerevisiae rad50 strain growth inhibition, hits give high values
Summary of the method: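 Relative growth inhibition (compound vs vehicle) was measured in yeast with a defined repair-gene alteration.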

[2] = NCI Yeast Anticancer Drug Screen. Data for the mec2-1 strain (AID 157); settings: S. cerevisiae mec2-1 strain, hits give high values
Summary of the method: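 Mutant yeast (mec2-1) grown with compound; growth inhibition relative to vehicle control reported.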

[3] = NCI Yeast Anticancer Drug Screen. Data for the sgs1 mgt1 strain (AID 161);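 also: 0% = growth of cultures given vehicle only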; settings: S. cerevisiae sgs1 mgt1 strain, hits give high values
Summary of the method: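 Percent growth inhibition was derived by comparing compound-exposed mutant yeast with vehicle-exposed cultures. The strain carries alterations in DNA damage repair.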

[4] = NCI Yeast Anticancer Drug Screen. Data for the cln2 rad14 strain (AID 165);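 also: 0% = growth equal to vehicle treated cultures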; settings: S. cerevisiae cln2 rad14 strain, hits give high values
Summary of the method: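 Readout is yeast growth inhibition versus vehicle-treated controls, using a strain with cln2 and rad14 alterations exposed to compound.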

[5] = NCI Yeast Anticancer Drug Screen. Data for the bub3 strain (AID 167); settings: S. cerevisiae bub3 mutant strain, hits give high values
Summary of the method: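 Screening used yeast with an engineered genetic alteration affecting cell cycle control. Compound-exposed cultures were compared with vehicle cultures, and reduced growth was taken as inhibition.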

[6] = NCI Yeast Anticancer Drug Screen. Data for the mlh1 rad18 strain (AID 175); settings: S. cerevisiae mlh1 rad18 strain growth inhibition, hits give high values
Summary of the method: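 Genetically defined yeast (DNA repair-deficient) exposed to compounds; growth inhibition determined relative to vehicle.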

[7] = at 5.0 µM (retest, dose inferred, filed as 0.5)
[8] = at 50.0 µM (retest, dose inferred, filed as 5.0)

SMILES | growth inhibition [1, 7] [%] | growth inhibition [1, 8] | growth inhibition ([1]; at 50.0 µM) | growth inhibition [2, 7] [%] | growth inhibition [2, 8] | growth inhibition ([2]; at 50.0 µM) | growth inhibition [3, 7] [%] | growth inhibition [3, 8] | growth inhibition ([3]; at 50.0 µM) | growth inhibition [4, 7] [%] | growth inhibition [4, 8] | growth inhibition ([4]; at 50.0 µM) | growth inhibition [5, 7] [%] | growth inhibition [5, 8] | growth inhibition ([5]; at 50.0 µM) | growth inhibition [6, 7] [%] | growth inhibition [6, 8] | growth inhibition ([6]; at 50.0 µM)
O=[N+]([O-])/C=C/C=C/c1ccco1 | -1 | 98% (active) | 99.6% (active) | 3 | 99% (active) | 64.2% | 6 | 94% (active) | 97.2% (active) | 2 | 99% (active) | 99.1% (active) | 7 | 98% (active) | 99.1% (active) | -5 | 98% (active) | 95.8% (active)
C=C(Br)CN(CC)CC | -151 | -185% | -16.6% | -48 | -54% | -15.7% | -64 | -67% | -5.55% | -51 | -63% | 11.7% | -69 | -72% | -0.5% | -130 | -170% | -3.5%
CCCCCCCCCCCCCCCCOS(=O)(=O)O | 24 | 99% (active) | 98% (active) | 13 | 100% (active) | 98.5% (active) | 49 | 100% (active) | 98.8% (active) | 5 | 99% (active) | 97.7% (active) | 20 | 100% (active) | 98.8% (active) | 42 | 100% (active) | 99% (active)
CCOC(=O)c1c(O)c(C)c(=O)n2c1[nH]c1cc(C)c(C)cc12 | -1 | 12% | -6.75% | 10 | 33% | -6.85% | 12 | 29% | -6.5% | -4 | 2% | -21.3% | -6 | 14% | -43.9% | -4 | 38% | -10.6%
Cc1cc(NC(=S)SCc2ccc3c(c2)OCO3)ccc1Br | 38 | 98% (active) | 89.7% (active) | 28 | 98% (active) | 91.6% (active) | 54 | 98% (active) | 91.2% (active) | 40 | 99% (active) | 87.2% (active) | 49 | 98% (active) | 91.2% (active) | 34 | 98% (active) | 89.7% (active)
O=C(Oc1c(Cl)cc(Cl)c(Cl)c1Cl)Oc1c(Cl)cc(Cl)c(Cl)c1Cl | 4 | 1% | -1.15% | 5 | 4% | 15.2% | 6 | -11% | 0.3% | 6 | -11% | 6.85% | 4 | 0% | 70% (active) | 1 | -1% | 0.15%
CCCCn1cnc2c(SCc3ccccc3[N+](=O)[O-])nc(N)nc21 | 1 | -2% | 94.9% (active) | -2 | 1% | 98.2% (active) | 1 | 2% | 96.9% (active) | -15 | -27% | 90.4% (active) | 1 | 30% | 98.7% (active) | 3 | 3% | 96.7% (active)
O=C(CCCl)Nc1ccc(CCC(=O)c2ccccc2NC(=O)CCCl)cc1 | -10 | 23% | 69.2% | -9 | -4% | 64.4% | -7 | 59% | 81.8% (active) | -24 | -22% | 27.9% | -8 | 19% | 10.8% | -11 | -6% | 54.3%
CCCN(CCC)C(=O)C(C)C | 1 | -1% | 9.95% | 2 | -4% | -5.6% | -1 | -7% | -5.3% | 0 | -4% | 32.5% | -2 | -2% | -13.1% | 3 | -3% | 16.1%
CC1=C(C(=O)Nc2ccccc2)C(c2ccc(Cl)c(Cl)c2)C(C(=O)Nc2ccccc2)=C(C)N1 | 26 | 26% | 89% (active) | 21 | 21% | 92.8% (active) | 29 | 29% | 91.1% (active) | 8 | 8% | 91% (active) | 1 | 1% | 91.5% (active) | 25 | 25% | 90.6% (active)
